Results filed as inconclusive are left out. Calls of active or inactive are those of the source. The calls were made as follows: active = hit-call score of the fitted dose curve at least 0.9, where 1 is the maximum; inconclusive = response in the unintended direction; inactive = score below 0.9.
Each compound was assayed on Cytochrome P450 2B6 (Homo sapiens) (UniProt P20813) (assay: CLD_CYP2B6_6hr: CellzDirect (CLD) Gene Expression Assay for xenobiotic metabolism (CYP2B6) at 6 hours (AID 2283677);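 also: actives raise CYP2B6 transcript above DMSO baseline so AC50 marks an inducer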).
Protocol: CLD_6hr is a cell-based, multiplexed-readout assay that uses hepatocyte, a human liver primary cell, with measurements taken at 6 hours after chemical dosing in a 96-well plate.CLD_CYP2B6_6hr is one of 16 assay component(s) measured or calculated from the CLD_6hr assay. It is designed to make measurements of mRNA induction, a form of inducible reporter, as detected with chemiluminescence signals by Quantitative Nuclease Protection Assay (qNPA) technology.Data from the assay component CLD_CYP2B6_6hr was analyzed at the endpoint, CLD_CYP2B6_6hr, in the positive analysis fitting direction relative to DMSO as the negative control and baseline of activity. Using a type of inducible reporter, gain-of-signal activity can be used to understand changes in the reporter gene as they relate to the gene CYP2B6. Furthermore, this assay endpoint can be referred to as a primary readout. To generalize the intended target to other relatable targets, this assay endpoint is annotated to the cyp intended target family, where subfamily is xenobiotic metabolism.
Human hepatocyte cultures were treated daily for two consecutive days with fresh dosing solutions containing appropriate concentrations of the 320 ToxCast chemicals (chemical identities were blinded to CellzDirect and other ToxCast collaborators), vehicle control (0.2% DMSO), and positive control inducers as summarized in Table 1. Due to the large number of treatment groups and chemicals examined, the ToxCast chemicals were divided into two groups (spanning two independent cultures of hepatocytes from separate donor preparations (Hu778: ToxCast plates 1 and 2; Hu776: ToxCast plates 3 and 4). Each preparation of human hepatocyte cultures was treated with respective vehicle control, medium only control, set of six positive controls/reference chemicals for the five hepatic receptor pathways, and a subset of eight of the ToxCast chemicals (indoxacarb, pyrithiobac-sodium, norflurazon, cyhalofop-butyl, methomyl, thiram, acetochlor, and propiconazole). These replicate data, coupled with internal replicates designed within the blinded ToxCast chemical library, provided additional data to evaluate interindividual differences between hepatocyte preparations and their potential impact on chemical profiles.Cell morphology and integrity were evaluated using phase-contrast microscopy as an indicator of hepatocyte cell health (Tyson & Green, 1987). Cultures for each treatment group (i.e., media, vehicle [0.2% DMSO], positive control inducers [multiple concentrations], and the ToxCast chemicals [multiple concentrations]) were observed and cell morphology was assessed relative to vehicle control cultures at each harvest time point (0, 6, 24, or 48 h). […] Images were evaluated at the conclusion of the study to assess changes in cell integrity and account for the effects of chemical exposure on uncharacteristic changes in concentration-dependent gene expression profiles. The results from these determinations of apparent cytotoxicity were annotated (yes/no) alongside the corresponding qNPA data for reference.At the conclusion of each treatment period, hepatocyte cultures (96-well) were washed with 1 volume of HBSS, lysed by addition of 25 ul ArrayPlate lysis buffer (HTG, Tucson, AZ), and 70 ul/well of Denaturation Oil, denatured by incubation at 95C for 10 min, and frozen at approximately -70C until analysis by nuclease protection assay (qNPA) (Roberts et al., 2007). For qNPA analysis, cell lysates were thawed at 50C for approximately 30 min, qNPA probes were added, and samples were incubated at 95C for 10 min to begin the detection process by denaturing the target RNA, dissociating the duplexes and secondary structure hybridization. At the conclusion of the hybridization period, S1 nuclease reagent was added to each sample to digest all nonprotected nucleotides at 50C for 60-90 min. […]

Compound | outcome | AC50
CCCCOC(=O)c1ccccc1C(=O)O | inactive | 
CCOP(=S)(OCC)Oc1ccc2c(C)c(Cl)c(=O)oc2c1 |  | 1.44 µM (active)
CN(C)C(=O)Nc1cccc(C(F)(F)F)c1 | inactive | 
CC(=NC#N)N(C)Cc1ccc(Cl)nc1 | inactive | 
Nc1c(Cl)cc([N+](=O)[O-])cc1Cl |  | 20 µM (active)
CNC(=O)Oc1cccc2c1OC(C)(C)O2 |  | 2.74 µM (active)
FC(F)C(F)(F)OCC(Cn1cncn1)c1ccc(Cl)cc1Cl (stereo not given) |  | 1.12 µM (active)
CCOP(=S)(OCC)OC(Cl)C(Cl)(Cl)Cl (stereo not given) |  | 0.833 µM (active)
CCOP(=S)(OCC)SCCSCC |  | 14.1 µM (active)
CCCCSP(=O)(SCCCC)SCCCC |  | 1.9 µM (active)
CCOC(=O)CC(SP(=O)(OC)OC)C(=O)OCC (stereo not given) |  | 14.4 µM (active)
CCOC(=O)COc1cc(-c2nn(C)c(OC(F)F)c2Cl)c(F)cc1Cl |  | 2.63 µM (active)
CNc1cnn(-c2cccc(C(F)(F)F)c2)c(=O)c1Cl |  | 8.33 µM (active)
CCc1cccc(C)c1N(C(=O)CCl)C(C)COC (stereo not given) |  | 0.596 µM (active)
CCOP(=O)(OCC)Oc1cc(C)nc(C(C)C)n1 |  | 20 µM (active)
CCCSP(=O)(OCC)SCCC |  | 0.374 µM (active)
C[N+]1(C)CCCCC1 | inactive | 
CSc1nc(NC(C)C)nc(NC(C)C)n1 |  | 4.01 µM (active)
Cc1ccn2nc(S(=O)(=O)Nc3c(F)cccc3F)nc2n1 | inactive | 
CCC(=NOC/C=C/Cl)C1=C(O)CC(C2CCOCC2)CC1=O (stereo not given) | inactive | 

Compound | outcome | AC50
CN(C)NC(=O)CCC(=O)O | inactive | 
C#CC(C)(C)NC(=O)c1cc(Cl)cc(Cl)c1 |  | 4.15 µM (active)
CCCOc1nn(C(=O)NS(=O)(=O)c2ccccc2C(=O)OC)c(=O)n1C | inactive | 
CN(C)[C@@H]1C(=O)C(C(N)=O)=C(O)[C@@]2(O)C(=O)C3=C(O)c4c(O)cccc4[C@@](C)(O)[C@H]3[C@H](O)[C@@H]12 | inactive | 
CCCOCC(=Nc1ccc(Cl)cc1C(F)(F)F)n1ccnc1 |  | 1.15 µM (active)
CSC1=N[C@@](C)(c2ccccc2)C(=O)N1Nc1ccccc1 |  | 1.88 µM (active)
COc1ccc(C(=CC(=O)N2CCOCC2)c2ccc(Cl)cc2)cc1OC |  | 4.1 µM (active)
CSc1nnc(C(C)(C)C)c(=O)n1N |  | 10.9 µM (active)
CCNc1nc(Cl)nc(NC(C)(C)C#N)n1 |  | 3.62 µM (active)
CC(C)N(C(=O)SCC(Cl)=C(Cl)Cl)C(C)C |  | 5.4 µM (active)
C#CCC1=C(C)C(OC(=O)C2C(C=C(C)C)C2(C)C)CC1=O (stereo not given) |  | 1.08 µM (active)
CNC(=O)ON=C(C)SC | inactive | 
COP(=O)(OC)OC(Br)C(Cl)(Cl)Br (stereo not given) | inactive | 
CC(COc1ccc(Oc2ccccc2)cc1)Oc1ccccn1 (stereo not given) |  | 3.97 µM (active)
Cc1cc(C2CC2)nc(Nc2ccccc2)n1 |  | 1.58 µM (active)
CCOP(=S)(OCC)Oc1ccc([N+](=O)[O-])cc1 |  | 2.58 µM (active)
CCC(=O)Nc1ccc(Cl)c(Cl)c1 |  | 7.9 µM (active)
O=C(O)c1cc(Oc2ccc(C(F)(F)F)cc2Cl)ccc1[N+](=O)[O-] | inactive | 
CCCSP(=O)(OCC)Oc1ccc(Br)cc1Cl (stereo not given) |  | 3.75 µM (active)
CCOP(=S)(Oc1cnc(C(C)(C)C)nc1)OC(C)C (stereo not given) |  | 0.47 µM (active)
